Laboratory results published in PubChem BioAssay AID652145 (The Scripps Research Institute Molecular Screening Center, 2013).
The other results are listed elsewhere or left out. Values without a mark were called inactive. Activity calls are given as the source filed them. The rule behind the calls is not given here.

Test: GDH-TPI coupling enzyme inhibitors, dose response, artefact control for M. tuberculosis FBA inhibitor project, biochemical, fluorescence, IC50 (AID 652145)
Details: GDH-TPI coupled enzyme assay, artifact counterscreen

Compound	IC50
N#Cc1c(N2CCCCC2)nc(N)c2c(N)nc(SCC(=O)O)cc12	> 10 µM
COc1ccc2oc(=O)c(C(=O)NCc3ccccn3)cc2c1	1.9 µM (active)
CC(=O)N1CCN(C(=O)c2cc(-c3ccc(Cl)s3)nc3ccccc23)CC1	2.27 µM (active)
CC(=O)N1C(=O)/C(=C2\SC(=S)N(NC(=O)c3ccc(O)cc3)C2=O)c2ccccc21	> 10 µM
CCCNC(=O)c1c(N)n(-c2ccc(S(N)(=O)=O)cc2)c2nc3ccccc3nc12	2.08 µM (active)
Cn1cccc1-c1nc2ccccc2n1C	5.56 µM (active)
CCOc1c2ccc(C(=O)NC3CCCc4ccccc43)cc2nn1CC (centres undefined)	1.79 µM (active)
O=C1C(=O)N(c2ccccc2)C(c2ccccc2)C1c1ccccc1 (centres undefined)	> 10 µM
O=C(NCc1cccc(Cl)c1)C1=CC=CN2CCS(=O)(=O)N=C12	4.94 µM (active)
